The full list was thinned out, with the strongest signals kept by preference.
What was measured:
Experiment in all cases: glycan array binding signal (z-score within array); higher = stronger binding
Conditions in all cases: glycan notation: IUPAC condensed, linker removed
[1] = target: Gal(b1-4)GlcNAc(b1-3)Gal(b1-4)GlcNAc(b1-3)Gal(b1-4)GlcNAc(b1-3)Gal(b1-4)GlcNAc(b1-2)Man(a1-3)[Gal(b1-4)GlcNAc(b1-3)Gal(b1-4)GlcNAc(b1-3)Gal(b1-4)GlcNAc(b1-3)Gal(b1-4)GlcNAc(b1-2)Man(a1-6)]Man(b1-4)GlcNAc(b1-4)[Fuc(a1-6)]GlcNAc
Method in brief: (§1)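 From the Consortium for Functional Glycomics database, 3228 arrays were curated, keeping only those whose protein sequence was available. Binding is given as a within-array Z-score averaged across arrays sharing a protein sequence and across linkers. Negative Z-scores can be read as non-binding.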

[2] = target: Gal(b1-4)GlcNAc(b1-3)Gal(b1-4)GlcNAc(b1-3)Gal(b1-4)GlcNAc(b1-3)Gal(b1-4)GlcNAc(b1-2)[Gal(b1-4)GlcNAc(b1-3)Gal(b1-4)GlcNAc(b1-3)Gal(b1-4)GlcNAc(b1-3)Gal(b1-4)GlcNAc(b1-6)]Man(a1-6)[Gal(b1-4)GlcNAc(b1-3)Gal(b1-4)GlcNAc(b1-3)Gal(b1-4)GlcNAc(b1-3)Gal(b1-4)GlcNAc(b1-2)Man(a1-3)]Man(b1-4)GlcNAc(b1-4)[Fuc(a1-6)]GlcNAc
Method in brief: as §1

[3] = target: Gal(b1-4)GlcNAc(b1-3)Gal(b1-4)GlcNAc(b1-3)Gal(b1-4)GlcNAc(b1-3)Gal(b1-4)GlcNAc(b1-3)Gal(b1-4)GlcNAc(b1-2)Man(a1-3)[Gal(b1-4)GlcNAc(b1-3)Gal(b1-4)GlcNAc(b1-3)Gal(b1-4)GlcNAc(b1-3)Gal(b1-4)GlcNAc(b1-3)Gal(b1-4)GlcNAc(b1-2)Man(a1-6)]Man(b1-4)GlcNAc(b1-4)GlcNAc
Method in brief: as §1

[4] = target: Gal(b1-4)GlcNAc(b1-3)Gal(b1-4)GlcNAc(b1-3)Gal(b1-4)GlcNAc(b1-3)Gal(b1-4)GlcNAc(b1-3)Gal(b1-4)GlcNAc(b1-2)Man(a1-3)[Gal(b1-4)GlcNAc(b1-3)Gal(b1-4)GlcNAc(b1-3)Gal(b1-4)GlcNAc(b1-3)Gal(b1-4)GlcNAc(b1-3)Gal(b1-4)GlcNAc(b1-2)Man(a1-6)]Man(b1-4)GlcNAc(b1-4)[Fuc(a1-6)]GlcNAc
Method in brief: as §1

[5] = target: Gal(b1-4)GlcNAc(b1-3)Gal(b1-4)GlcNAc(b1-3)Gal(b1-4)GlcNAc(b1-3)Gal(b1-4)GlcNAc(b1-3)Gal(b1-4)GlcNAc(b1-2)[Gal(b1-4)GlcNAc(b1-3)Gal(b1-4)GlcNAc(b1-3)Gal(b1-4)GlcNAc(b1-3)Gal(b1-4)GlcNAc(b1-3)Gal(b1-4)GlcNAc(b1-6)]Man(a1-6)[Gal(b1-4)GlcNAc(b1-3)Gal(b1-4)GlcNAc(b1-3)Gal(b1-4)GlcNAc(b1-3)Gal(b1-4)GlcNAc(b1-3)Gal(b1-4)GlcNAc(b1-2)Man(a1-3)]Man(b1-4)GlcNAc(b1-4)[Fuc(a1-6)]GlcNAc
Method in brief: as §1

[6] = target: Gal(b1-4)GlcNAc(b1-3)Gal(b1-4)GlcNAc(b1-3)Gal(b1-4)GlcNAc(b1-3)Gal(b1-4)GlcNAc(b1-3)Gal(b1-4)GlcNAc(b1-3)Gal(b1-4)GlcNAc(b1-2)Man(a1-3)[Gal(b1-4)GlcNAc(b1-3)Gal(b1-4)GlcNAc(b1-3)Gal(b1-4)GlcNAc(b1-3)Gal(b1-4)GlcNAc(b1-3)Gal(b1-4)GlcNAc(b1-3)Gal(b1-4)GlcNAc(b1-2)Man(a1-6)]Man(b1-4)GlcNAc(b1-4)GlcNAc
Method in brief: as §1

[7] = target: Gal6S(b1-4)GlcNAc
Method in brief: as §1

[8] = target: GalNAc(b1-3)Gal(a1-6)Gal(b1-4)Glc
Method in brief: as §1

[9] = target: GalNAc3S(b1-4)GlcNAc3S
Method in brief: as §1

[10] = target: GalNAc4S6S(b1-4)GlcNAc
Method in brief: as §1

[11] = target: GlcNAc(a1-4)Gal(b1-4)GlcNAc(b1-3)Gal(b1-4)[Fuc(a1-3)]GlcNAc(b1-3)Gal(b1-4)[Fuc(a1-3)]GlcNAc
Method in brief: as §1

[12] = target: GlcNAc(b1-2)Man(a1-3)[GlcNAc(b1-4)][GlcNAc(b1-2)Man(a1-6)]Man(b1-4)GlcNAc(b1-4)GlcNAc
Method in brief: as §1

[13] = target: GlcNAc(b1-3)Gal(b1-4)GlcNAc(b1-3)Gal(b1-4)GlcNAc(b1-3)Gal(b1-4)GlcNAc(b1-3)Gal(b1-4)GlcNAc(b1-2)Man(a1-3)[GlcNAc(b1-3)Gal(b1-4)GlcNAc(b1-3)Gal(b1-4)GlcNAc(b1-3)Gal(b1-4)GlcNAc(b1-3)Gal(b1-4)GlcNAc(b1-2)Man(a1-6)]Man(b1-4)GlcNAc(b1-4)GlcNAc
Method in brief: as §1

[14] = target: GlcNAc(b1-3)Gal(b1-4)GlcNAc(b1-3)Gal(b1-4)GlcNAc(b1-3)Gal(b1-4)GlcNAc(b1-3)Gal(b1-4)GlcNAc(b1-2)Man(a1-3)[GlcNAc(b1-3)Gal(b1-4)GlcNAc(b1-3)Gal(b1-4)GlcNAc(b1-3)Gal(b1-4)GlcNAc(b1-3)Gal(b1-4)GlcNAc(b1-2)Man(a1-6)]Man(b1-4)GlcNAc(b1-4)[Fuc(a1-6)]GlcNAc
Method in brief: as §1

[15] = target: GlcNAc(b1-3)Man
Method in brief: as §1

[16] = target: GlcNAc6S(b1-3)Gal(b1-4)GlcNAc
Method in brief: as §1

[17] = target: Neu5Ac(a2-3)Gal(b1-3)GalNAc(b1-3)Gal(a1-4)Gal(b1-4)Glc
Method in brief: as §1

[18] = target: Neu5Ac(a2-3)Gal(b1-3)GalNAc(b1-4)[Neu5Ac(a2-8)Neu5Ac(a2-3)]Gal(b1-4)Glc
Method in brief: as §1

[19] = target: Neu5Ac(a2-3)Gal(b1-3)[Fuc(a1-4)]GlcNAc(b1-3)Gal(b1-3)[Fuc(a1-4)]GlcNAc
Method in brief: as §1

[20] = target: Neu5Ac(a2-3)Gal(b1-4)GlcNAc(b1-2)Man
Method in brief: as §1

[21] = target: Neu5Ac(a2-3)Gal(b1-4)GlcNAc(b1-2)[Neu5Ac(a2-3)Gal(b1-4)GlcNAc(b1-4)]Man(a1-3)[GlcNAc(b1-4)][Neu5Ac(a2-3)Gal(b1-4)GlcNAc(b1-4)Man(a1-6)]Man(b1-4)GlcNAc(b1-4)GlcNAc
Method in brief: as §1

[22] = target: Neu5Ac(a2-3)Gal(b1-4)GlcNAc(b1-3)Gal(b1-4)GlcNAc(b1-6)[Gal(b1-3)]GalNAc
Method in brief: as §1

[23] = target: Neu5Ac(a2-3)Gal(b1-4)GlcNAc(b1-6)GalNAc
Method in brief: as §1

[24] = target: Neu5Ac(a2-3)GalNAc(b1-4)GlcNAc
Method in brief: as §1

[25] = target: Neu5Ac(a2-3)[GalNAc(b1-4)]Gal(b1-4)GlcNAc(b1-3)GalNAc
Method in brief: as §1

[26] = target: Neu5Ac(a2-6)Gal(b1-4)GlcNAc(b1-3)Gal(b1-4)GlcNAc(b1-3)Gal(b1-4)GlcNAc(b1-2)Man(a1-3)[Neu5Ac(a2-6)Gal(b1-4)GlcNAc(b1-3)Gal(b1-4)GlcNAc(b1-3)Gal(b1-4)GlcNAc(b1-2)Man(a1-6)]GalNAc
Method in brief: as §1

[27] = target: Neu5Ac(a2-6)Gal(b1-4)GlcNAc(b1-3)Gal(b1-4)GlcNAc(b1-6)[Gal(b1-3)]GalNAc
Method in brief: as §1

[28] = target: Neu5Ac(a2-8)Neu5Ac(a2-3)Gal(b1-4)Glc
Method in brief: as §1

B1: LBL-152 (Laetiporus bicolor), B0D650 (protein)
chain: MSNEYNPPLGIAFRLCGLASDRVLFSRVSPSPEVFHHPKSEVYPDQWFVAIPGSGQNAGCYAIKSKNTGKVLFSRMSPDPRVGHIDGDGKYPDNWFKFEAGSGKYAGYFRLRAVASDTVLVSRTSTGTDTQVINYPATSAKYDDQYFTILFDHHHHHH
- glycan array binding signal (z-score) [1]: 8.72
- glycan array binding signal (z-score) [2]: 6.24
- glycan array binding signal (z-score) [3]: 10.6
- glycan array binding signal (z-score) [4]: 9.73
- glycan array binding signal (z-score) [5]: 7.26
- glycan array binding signal (z-score) [6]: 5.94
- glycan array binding signal (z-score) [7]: -0.151
- glycan array binding signal (z-score) [8]: -0.159
- glycan array binding signal (z-score) [9]: -0.163
- glycan array binding signal (z-score) [10]: -0.15
- glycan array binding signal (z-score) [11]: -0.147
- glycan array binding signal (z-score) [12]: -0.153
- glycan array binding signal (z-score) [13]: 3.47
- glycan array binding signal (z-score) [14]: 4.51
- glycan array binding signal (z-score) [15]: -0.156
- glycan array binding signal (z-score) [16]: -0.157
- glycan array binding signal (z-score) [17]: -0.15
- glycan array binding signal (z-score) [18]: -0.145
- glycan array binding signal (z-score) [19]: -0.147
- glycan array binding signal (z-score) [20]: -0.149
- glycan array binding signal (z-score) [21]: -0.16
- glycan array binding signal (z-score) [22]: -0.162
- glycan array binding signal (z-score) [23]: -0.16
- glycan array binding signal (z-score) [24]: -0.153
- glycan array binding signal (z-score) [25]: -0.151
- glycan array binding signal (z-score) [26]: -0.134
- glycan array binding signal (z-score) [27]: -0.154
- glycan array binding signal (z-score) [28]: -0.157

From the supplement of paper PMC8728848
